TDP-43 yeast inh: inhibitors of TDP-43 toxicity in yeast. TDP-43 expressing yeast growth rescue, BacTiter-Glo, 24 h. Potency, µM (series often up to 46.1 µM), for the others: at the top dose growth rescue (activation), actives largely listed as activators. 410,000 tested, 1.8% active. AID 652104; note: % of control where 0% means no effect; nearly all actives have a fitted effect of over 50% in size
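In this qHTS, compounds that restore growth of yeast expressing TDP-43 appear as activators. Cells (OD600=0.02, galactose medium, raffinose-pregrown) are incubated with compound 24 hr at 30 deg C and growth is quantified by BacTiter-Glo.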
aSyn rescue: inhibitors of alpha-synuclein toxicity in yeast. Yeast expressing alpha-synuclein, growth rescue, BacTiter-Glo, 24 h. 370,000 tested, 0.14% active. Potency, µM (doses to about 46.1 µM), inactives show top-dose growth rescue (activation), usual class: activators. AID 652106; note: % of control where 0% means no effect; nearly all actives have a fitted effect of over 65% in size
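Readout is rescue of growth in alpha-synuclein-expressing yeast, so inhibitors of toxicity appear as activators. Growth after 24 hr at 30 deg C in galactose medium is quantified by luminescence.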
FUS yeast rescue: FUS proteinopathy suppression in yeast | S. cerevisiae FUS-expressing, growth rescue, OD600, 24 h | 390,000 tested, 0.24% active | AID 1347120 | Potency, µM (titrated, usually from 76.6 µM), usual class: activators;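 note: plate controls were DMSO vehicle for no effect and reference control for full effect; nearly all actives have a fitted effect of over 55% in size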
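Compound concentration series was pinned onto galactose-induced FUS-expressing yeast seeded at OD 0.005. Plates sat 24hr at 30C; absorbance at 600 nm gave growth. DMSO served as background control.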
Abeta rescue: compounds reversing amyloid beta toxicity in yeast | yeast expressing A-beta42, growth rescue, OD600, 48 h; response scale: 0% DMSO, 100% iron-clioquinol control | 410,000 tested, 0.063% active | AID 1347071 | Potency, µM (highest dose often 46.1 µM), hits mostly activators; note: nearly all actives have a fitted effect of over 55% in size
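Growth rescue measured by 600 nm absorbance after 48 h yeast culture at 30 C with compound. Values normalized between DMSO and an equimolar ferric chloride plus clioquinol control.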
An asterisk follows results filed as active; i = inactive; ? = inconclusive; nt = no result shown; [ ] = another dose, or the depositor's remark. In the library only some 2.1% were active in any assay of this set; here they are far more common. Calls come from the whole dose curve; as a rule, active = well fitted curve in the direction sought with a large enough effect; inconclusive = small, poorly fitted or top-dose-only effect, or another doubt; inactive = no such curve, though single readings can be large; an effect the other way counts as inactive or inconclusive. Potency is the fitted concentration of half-maximal effect.

SMILES | TDP-43 yeast inh | aSyn rescue | FUS yeast rescue | Abeta rescue
Cc1ccc(-c2nn(-c3ccc(F)cc3F)c3c2cnc2ccc(F)cc23)cc1 | ? | nt | i | i
COc1ccc(/C=C/c2nc(N)nc(-c3ccccc3O)n2)cc1OC | 15.8µM* | 13.2% | nt | i
CCn1c(=O)c(-c2cc(=O)[nH][nH]2)c(O)c2ccccc21 | -4.4% | -1.3% | 31.6µM* | i
Cc1cccc(N2CCN(C(=O)C3CCCN(C(=O)c4cc5sccc5n4C)C3)CC2)c1C (configuration not stated) | 0.0% | nt | ? | i
O=[N+]([O-])c1ccc2[nH]nc(-c3ccccc3)c2c1 | 5.62µM* | -6.6% | nt | i
Cc1ccc(Cc2c(-c3cccc(Cl)c3)nc3ccc(Cl)cn23)cc1 | 15.8µM* | 24.0% | i | i
COc1ccc(Cn2ccc3ccc(-c4ccc5ccn(C(=O)C6CC6)c5c4)cc32)cc1 | nt | nt | i | nt
CC(C)(C)NC(=O)C(C1CC1)n1c(=O)c(-c2cc3ccccc3[nH]2)nc2ccccc21 (configuration not stated) | 26.2% | 3.9% | i | i
COc1ccc(-c2cn3nc(N4CCCC(C(=O)Nc5ccc(C)c(C)c5)C4)sc3n2)cc1 (configuration not stated) | 12.8% | nt | i | i
CCOC(=O)c1c(NC(=O)Cc2ccccc2)sc2c1CCN(C)C2 | 0.9% | -3.6% | i | i
CCCCN(CC)CCCNC(=O)C1CCN(c2nc3ccc(CC)cc3s2)CC1 | 12.9% | nt | i | i
CCOC(=O)c1ccc(NC(=O)CS(=O)(=O)Cc2nc(-c3ccc(C)cc3)oc2C)cc1 | 17.4% | nt | i | i
COC(=O)c1ccc2c(=O)n(CCCCCC(=O)NCCc3ccccc3)c(=O)[nH]c2c1 | -4.4% | nt | ? | i
COc1ccc(C(=O)NC(=S)NNC(=O)c2cnccn2)cc1OC | -14.9% | 0.2% | nt | i
COc1ccc([C@H]2CC(=O)C=C(c3cccc(Cl)c3)C2)cc1 | 17.8µM* | 0.2% | i | i
O=[N+]([O-])c1ccc(N/N=C2\CC3CC=CC23)c([N+](=O)[O-])c1 (configuration not stated) | 35.5µM* | 3.0% | i | i
COc1ccc(C2c3cc(OC)c(OC)cc3CC(=O)N2c2ccc(C)cc2)cc1 (configuration not stated) | 12.8% | nt | ? | i
CCN(CC)c1ccc(-c2nn3c(-c4ccccc4Cl)nnc3s2)cc1 | nt | nt | 31.6µM* | nt
CC(=O)Nc1ccc2nc(SCc3ccccc3)sc2c1 | 17.8µM* | nt | i | i
COc1ccccc1N1CCN(c2cc(C)nc3nncn23)CC1 | 2.6% | nt | i | i
CC(=O)N[C@@H](C)CCc1ccc(Oc2ccc(OC(C)C)nc2)cc1 | nt | nt | i | nt
COc1ccc(-n2cnc3scc(-c4ccccc4)c3c2=O)cc1 | 11.2µM* | -0.6% | i | i
COC(=O)N1C(=O)[C@](c2ccccc2)(C2CCCC2)N1C(=O)OC | 14.1µM* | 2.3% | i | i
CCCC1Cc2c(sc(N)c2C#N)CO1 (configuration not stated) | 12.6µM* | 4.8% | i | i
Cc1cc(OCCn2nc(C(=O)O)c3ccccc3c2=O)ccc1C(C)C | 20.5% | -15.1% | i | i
SMILES | TDP-43 yeast inh | aSyn rescue | FUS yeast rescue | Abeta rescue
O=C(CSc1nccn1-c1ccc(Cl)cc1)Nc1cccc2ccccc12 | 11.2µM* | nt | i | i
O=C(O)c1nn(CCOc2ccc(Br)cc2)c(=O)c2ccccc12 | 12.6µM* | 4.1% | i | i
COc1cccc(-c2cccc(-c3nc(C(=O)NCc4ccc(Oc5ccccc5)cc4)cc4c3[C@H](CCO)N(S(=O)C(C)(C)C)C4)c2)c1 (some centres not stated) | ? | -26.9% | ? | i
Cc1cc(-c2ccc([N+](=O)[O-])cc2)nc2ccccc12 | -7.7% | -7.4% | i | i
Cc1cc(C(=O)CSc2ccc3c(c2)OCCO3)c(C)n1C1CC1 | 20µM* | 15.6% | i | i
COc1ccc(Br)cc1CN(C)C(=O)CNC(=O)c1ccc2ccccc2c1 | 22.4µM* | -6.4% | i | i
Cc1ccc(C)c(CN2C(=O)c3ccccc3S(=O)c3ccc(C(=O)N4CCN(c5cccc(Cl)c5)CC4)cc32)c1 (configuration not stated) | -29.7% | nt | 10µM* | i
O=[N+]([O-])c1ccc(Oc2ccc(F)cc2)c2ccncc12 | ? | 9.0% | i | i

Assay outcomes: PubChem BioAssay, National Center for Advancing Translational Sciences (NCATS)
